Where “and” joins values, the source holds several entries; their conditions need not be identical. Identical values can stand only once. Unmarked numbers belong to inactive results. Results filed as inconclusive are left out. Calls of active or inactive are those of the source. Calls come from the whole dose curve; as a rule, active = well fitted curve in the direction sought with a large enough effect in the repeat runs; inconclusive = weak or mixed curves; inactive = no such curve, though single readings can be large; an effect the other way counts as inactive or inconclusive.

Assay [1] can be described thus: Human pregnane X receptor (PXR) small molecule agonists, qHTS cell viability counter screen (AID 1346977). Note: nearly all actives have a fitted effect of over 50% in size. The essentials:
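PXR-Luc HepG2 cells in medium with 5% charcoal-stripped FBS were pre-incubated 5hr, then exposed to compounds for 24hr at 37C. Viability was read in the same wells by CellTiter-Fluor fluorescence, reagent added after 23hr with a 1hr incubation.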
(In qHTS, concentration-response curves come from the screen itself.)

The nature of assay [2]: Caspase-3/7 induction in HepG2 cells by small molecules, qHTS assay (AID 1346978). Note: nearly all actives have a fitted effect of over 15% in size. Note: potency is the fitted concentration of half-maximal effect. The gist of the method: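 Wild-type HepG2 cells (2,000/well) were settled 5 h at 37 C, 5% CO2, then exposed to compounds in DMSO for 17 h. Caspase-3/7 activity was read by luminescence 30 min after adding Caspase-Glo 3/7 reagent at room temperature.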
A short description of assay [3]: Caspase-3/7 induction in CHO-K1 cells by small molecules, qHTS cell viability counter screen (AID 1346979). Note: nearly all actives have a fitted effect of over 35% in size. Note: potency is the fitted concentration of half-maximal effect. The gist of the method:
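Wild-type CHO-K1 cells were seeded at 1,500 per well, rested 5hr at 37 C, then exposed to compounds in DMSO. After 16hr, CellTiter-Fluor reagent was added and fluorescence read 1hr later as the viability measure.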

Assay [4] can be described thus: Caspase-3/7 induction in HepG2 cells by small molecules, qHTS cell viability counter screen (AID 1346981). Note: series mostly up to about 92 µM; nearly all actives have a fitted effect of over 30% in size. The gist of the method: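 HepG2, WT, 2,000 cells/well; 5 hr pre-incubation 37 C/5% CO2; compound pin-transferred from DMSO; 16 hr exposure; CellTiter-Fluor, 1 hr; fluorescence read.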
For assay [5], the target named is Nuclear receptor subfamily 1 group I member 2 (Homo sapiens) (UniProt O75469). Kind of assay: Human pregnane X receptor (PXR) small molecule agonists, qHTS assay (AID 1346982). Note: nearly all actives have a fitted effect of over 35% in size. Note: potency is the fitted concentration of half-maximal effect. The essentials:
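Luciferase signal from ONE-Glo (30 min, room temperature) measured activation of hPXR-driven CYP3A4 reporter expression in PXR-Luc HepG2 cells treated with compounds for 24 hr at 37 C.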

Assay [6] has as its target Cytochrome P450 2D6 (Homo sapiens) (UniProt P10635). In words: Cytochrome P450 Family 2 Subfamily D Member 6 (CYP2D6) small molecule antagonists: luciferase reporter qHTS assay (AID 1671196). Note: nearly all actives have a fitted effect of over 50% in size. Note: potency is the fitted concentration of half-maximal effect. The gist of the method: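 Read-out is luminescence from luciferin formed by CYP2D6 turnover of a proluciferin substrate, recorded as relative luminescence units. Reactions ran 1 h at room temperature after NADPH regeneration solution was added.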
On the technique in general: Reporter assays use an easily measured gene product as a stand-in for the process of interest.

In assay [7] the target is Cytochrome P450 1A2 (Homo sapiens) (UniProt P05177). Kind of assay: Cytochrome P450 Family 1 Subfamily A Member 2 (CYP1A2) small molecule antagonists: luciferase reporter qHTS assay (AID 1671199). Note: nearly all actives have a fitted effect of over 50% in size. Note: potency is the fitted concentration of half-maximal effect. The essentials: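 P450-Glo CYP1A2, 1536-well qHTS: enzyme/proluciferin substrate + cpd (DMSO), 10 min RT; NADPH regen, 1 h RT; detection reagent, 20 min; luminescence, RLU.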
Chain of Cytochrome P450 1A2 (Homo sapiens) (P05177 whole entry, looked up): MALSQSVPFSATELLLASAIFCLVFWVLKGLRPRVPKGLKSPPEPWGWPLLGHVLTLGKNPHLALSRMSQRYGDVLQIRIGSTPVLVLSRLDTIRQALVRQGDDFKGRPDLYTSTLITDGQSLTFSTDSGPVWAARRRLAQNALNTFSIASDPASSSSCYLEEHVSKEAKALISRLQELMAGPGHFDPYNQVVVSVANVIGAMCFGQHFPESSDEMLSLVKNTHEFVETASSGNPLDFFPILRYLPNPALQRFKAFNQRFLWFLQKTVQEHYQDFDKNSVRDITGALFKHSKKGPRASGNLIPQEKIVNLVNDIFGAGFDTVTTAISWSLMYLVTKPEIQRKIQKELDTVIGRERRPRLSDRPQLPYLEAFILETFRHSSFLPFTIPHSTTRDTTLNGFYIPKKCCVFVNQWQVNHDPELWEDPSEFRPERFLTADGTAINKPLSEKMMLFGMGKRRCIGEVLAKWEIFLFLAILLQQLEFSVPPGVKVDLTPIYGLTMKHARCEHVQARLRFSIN

The target in assay [8] is Voltage-gated inwardly rectifying potassium channel KCNH2 (Homo sapiens) (UniProt Q12809). Kind of assay: Human Ether-a-go-go-Related Gene (hERG) channel small molecule antagonists: fluorescence cell-based qHTS assay (AID 1671200).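 Note: hERG-expressing U2OS cells given a thallium stimulus after FluxOR II dye loading; series mostly up to about 77 µM; nearly all actives have a fitted effect of over 50% in size.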 The essentials:
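U2OS cells expressing the channel were plated at 1000 cells/well, incubated overnight at 37 C, then loaded with FluxOR II thallium-sensitive dye for 1 h at room temperature in the dark, with a further 10 min at room temperature before stimulation.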
Background: Block of hERG is tested as a sign of cardiac risk.

Assay [9] addresses Cytochrome P450 3A4 (Homo sapiens) (UniProt P08684). In words: Cytochrome P450 Family 3 Subfamily A Member 4 (CYP3A4) small molecule antagonists: luciferase reporter qHTS assay (AID 1671201). The essentials:
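P450-Glo CYP3A4 system with proluciferin substrate; compounds preincubated 10 min RT with enzyme-substrate mix, then NADPH regeneration added for 1 h RT. Detection reagent 20 min, luminescence read as relative luminescence units.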

A short description of assay [10]: Caspase-3/7 induction in CHO-K1 cells by small molecules, qHTS assay (AID 1346980). Note: nearly all actives have a fitted effect of over 15% in size. The essentials:
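Wild-type cells were seeded at 1,500 per well and settled 5 hr at 37 C, 5% CO2, then exposed to DMSO-dissolved compounds for 17 hr. Caspase-Glo 3/7 reagent was added, and luminescence was read after 30min at room temperature.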

The target of assay [11] is Cytochrome P450 2C19 (Homo sapiens) (UniProt P33261). Kind of assay: Cytochrome P450 Family 2 Subfamily C Member 19 (CYP2C19) small molecule antagonists: luciferase reporter qHTS assay (AID 1671197). Note: nearly all actives have a fitted effect of over 65% in size. Note: potency is the fitted concentration of half-maximal effect. The gist of the method: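 Relative luminescence units recorded 20 min after the detection reagent stopped a 1 h, 37C CYP2C19 reaction on proluciferin substrate, which was started by NADPH regeneration following 10 min room-temperature compound preincubation; ketoconazole positive control.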
Chain of Cytochrome P450 2C19 (Homo sapiens) (P33261 whole entry, looked up): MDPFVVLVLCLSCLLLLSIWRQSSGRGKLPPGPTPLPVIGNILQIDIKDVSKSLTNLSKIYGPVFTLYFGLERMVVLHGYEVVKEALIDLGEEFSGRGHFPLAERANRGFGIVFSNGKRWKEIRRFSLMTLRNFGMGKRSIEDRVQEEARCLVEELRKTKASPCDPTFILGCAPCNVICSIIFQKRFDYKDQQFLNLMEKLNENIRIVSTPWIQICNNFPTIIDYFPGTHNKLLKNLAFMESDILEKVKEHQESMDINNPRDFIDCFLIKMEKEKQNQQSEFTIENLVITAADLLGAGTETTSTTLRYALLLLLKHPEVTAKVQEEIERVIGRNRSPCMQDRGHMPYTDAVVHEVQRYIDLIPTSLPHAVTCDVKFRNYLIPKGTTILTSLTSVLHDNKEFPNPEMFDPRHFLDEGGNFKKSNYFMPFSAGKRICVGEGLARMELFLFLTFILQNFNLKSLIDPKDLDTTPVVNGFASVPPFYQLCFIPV

The target of assay [12] is Cytochrome P450 2C9 (Homo sapiens) (UniProt P11712). In words: Cytochrome P450 Family 2 Subfamily C Member 9 (CYP2C9) small molecule antagonists: luciferase reporter qHTS assay (AID 1671198). Note: nearly all actives have a fitted effect of over 50% in size. Note: potency is the fitted concentration of half-maximal effect. The essentials: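 CYP2C9 activity was measured with a P450-Glo proluciferin substrate. Enzyme–substrate mix was held with compound for 10 min at room temperature, then NADPH regeneration solution was added for 1 h at 37C. Luciferin product was read as luminescence.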
Chain of Cytochrome P450 2C9 (Homo sapiens) (P11712 whole entry, looked up): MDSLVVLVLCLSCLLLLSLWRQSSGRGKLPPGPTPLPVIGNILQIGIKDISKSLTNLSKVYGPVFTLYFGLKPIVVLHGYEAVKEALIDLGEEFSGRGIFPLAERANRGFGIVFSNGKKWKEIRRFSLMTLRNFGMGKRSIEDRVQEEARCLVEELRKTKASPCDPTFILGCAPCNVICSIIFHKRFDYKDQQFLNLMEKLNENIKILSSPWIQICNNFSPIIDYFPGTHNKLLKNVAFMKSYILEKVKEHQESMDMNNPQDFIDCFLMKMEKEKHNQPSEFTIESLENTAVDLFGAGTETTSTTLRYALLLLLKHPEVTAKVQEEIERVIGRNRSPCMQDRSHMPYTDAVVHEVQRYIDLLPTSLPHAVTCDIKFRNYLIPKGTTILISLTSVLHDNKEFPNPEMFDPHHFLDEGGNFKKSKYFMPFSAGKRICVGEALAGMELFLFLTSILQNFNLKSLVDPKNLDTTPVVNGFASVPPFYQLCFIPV

The target in assay [13] is Nuclear receptor subfamily 1 group I member 2 (Rattus norvegicus) (UniProt Q9R1A7). Kind of assay: Rat pregnane X receptor (rPXR) activation by small molecules, qHTS assay (AID 1346983). Note: potency is the fitted concentration of half-maximal effect; nearly all actives have a fitted effect of over 20% in size. The note with it: rPXR luciferase reporter cells, One-Glo luminescence, 24 h; max activation: hits give high values. The essentials:
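Cell-based rPXR luciferase reporter assay, 2,000 cells per well, rested 5hr at 37 C before compound addition in DMSO, then 24 hr at 37 C. One-Glo reagent was added and luminescence read after 30 min at room temperature.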

The target in assay [14] is Nuclear receptor subfamily 1 group I member 2 (Homo sapiens) (UniProt O75469). In words: CYP3A4 induction through human pregnane X receptor (PXR) by small molecules, qHTS assay (AID 1346984). Note: potency is the fitted concentration of half-maximal effect; nearly all actives have a fitted effect of over 40% in size. The essentials:
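Luminescence readout: luciferase signal after One-Glo (30 min, room temperature), following 3 h at 37C with 3uM final Luciferin-IPA P450 substrate. Cells were DPX-2 (HepG2, PXR/CYP3A4-luc co-transfected) dosed for 24 h.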

Assay [15] shares this target. In words: Human pregnane X receptor (PXR) activation by small molecules, qHTS assay (AID 1346985). Note: potency is the fitted concentration of half-maximal effect; nearly all actives have a fitted effect of over 40% in size. The gist of the method:
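DPX-2 cells (HepG2 co-transfected with a PXR response element and a CYP3A4-promoter luciferase construct) were seeded at 2,000 per well, rested 5 hr at 37C, then exposed to DMSO-dissolved compounds for 24 hr. Activation was read as luciferase luminescence.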

Chain of Cytochrome P450 2D6 (Homo sapiens) (P10635 whole entry, looked up): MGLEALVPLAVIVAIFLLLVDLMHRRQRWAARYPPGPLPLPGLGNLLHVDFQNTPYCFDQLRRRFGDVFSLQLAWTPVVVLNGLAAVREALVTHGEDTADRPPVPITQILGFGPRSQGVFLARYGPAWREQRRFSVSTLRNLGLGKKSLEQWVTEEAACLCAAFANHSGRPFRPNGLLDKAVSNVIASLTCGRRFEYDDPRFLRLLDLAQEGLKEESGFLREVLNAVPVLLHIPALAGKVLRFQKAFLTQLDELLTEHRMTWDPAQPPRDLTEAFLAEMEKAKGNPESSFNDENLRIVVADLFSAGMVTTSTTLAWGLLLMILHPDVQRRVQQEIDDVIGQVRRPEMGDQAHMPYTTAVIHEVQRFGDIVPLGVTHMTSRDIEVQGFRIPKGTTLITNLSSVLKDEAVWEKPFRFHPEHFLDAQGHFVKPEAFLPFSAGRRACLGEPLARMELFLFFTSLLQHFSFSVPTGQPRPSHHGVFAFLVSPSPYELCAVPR
Chain of Voltage-gated inwardly rectifying potassium channel KCNH2 (Homo sapiens) (Q12809 whole entry, looked up): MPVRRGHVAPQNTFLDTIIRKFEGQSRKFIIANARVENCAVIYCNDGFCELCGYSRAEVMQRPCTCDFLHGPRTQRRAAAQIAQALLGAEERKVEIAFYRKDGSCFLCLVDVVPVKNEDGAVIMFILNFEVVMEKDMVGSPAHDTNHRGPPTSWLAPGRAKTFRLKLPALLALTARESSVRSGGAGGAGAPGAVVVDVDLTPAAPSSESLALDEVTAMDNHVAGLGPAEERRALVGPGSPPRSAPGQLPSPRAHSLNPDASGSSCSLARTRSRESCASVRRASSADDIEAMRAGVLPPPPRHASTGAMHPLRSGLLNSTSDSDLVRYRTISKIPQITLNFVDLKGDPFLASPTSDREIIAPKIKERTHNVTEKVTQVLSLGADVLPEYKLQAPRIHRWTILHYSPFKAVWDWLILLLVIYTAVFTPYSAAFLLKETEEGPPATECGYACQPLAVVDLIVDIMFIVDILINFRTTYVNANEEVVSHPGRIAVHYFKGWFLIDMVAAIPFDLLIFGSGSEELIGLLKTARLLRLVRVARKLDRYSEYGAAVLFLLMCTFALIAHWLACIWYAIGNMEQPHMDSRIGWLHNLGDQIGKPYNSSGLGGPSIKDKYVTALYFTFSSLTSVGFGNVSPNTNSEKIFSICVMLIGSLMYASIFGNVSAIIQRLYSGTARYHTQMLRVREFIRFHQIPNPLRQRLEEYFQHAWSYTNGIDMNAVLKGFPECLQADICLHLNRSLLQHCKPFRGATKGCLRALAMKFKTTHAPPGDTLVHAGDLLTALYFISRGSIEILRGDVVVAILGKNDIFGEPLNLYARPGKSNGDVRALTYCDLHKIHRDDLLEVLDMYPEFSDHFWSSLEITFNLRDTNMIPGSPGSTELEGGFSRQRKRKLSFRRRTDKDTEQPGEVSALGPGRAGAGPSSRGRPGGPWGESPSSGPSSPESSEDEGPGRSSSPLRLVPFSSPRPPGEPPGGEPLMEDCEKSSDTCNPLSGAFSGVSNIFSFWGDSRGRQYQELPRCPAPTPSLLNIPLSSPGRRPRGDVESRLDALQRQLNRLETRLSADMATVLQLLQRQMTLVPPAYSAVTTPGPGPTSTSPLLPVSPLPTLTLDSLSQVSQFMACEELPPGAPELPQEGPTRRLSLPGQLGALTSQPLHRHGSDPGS
Chain of Nuclear receptor subfamily 1 group I member 2 (Homo sapiens) (O75469 whole entry, looked up): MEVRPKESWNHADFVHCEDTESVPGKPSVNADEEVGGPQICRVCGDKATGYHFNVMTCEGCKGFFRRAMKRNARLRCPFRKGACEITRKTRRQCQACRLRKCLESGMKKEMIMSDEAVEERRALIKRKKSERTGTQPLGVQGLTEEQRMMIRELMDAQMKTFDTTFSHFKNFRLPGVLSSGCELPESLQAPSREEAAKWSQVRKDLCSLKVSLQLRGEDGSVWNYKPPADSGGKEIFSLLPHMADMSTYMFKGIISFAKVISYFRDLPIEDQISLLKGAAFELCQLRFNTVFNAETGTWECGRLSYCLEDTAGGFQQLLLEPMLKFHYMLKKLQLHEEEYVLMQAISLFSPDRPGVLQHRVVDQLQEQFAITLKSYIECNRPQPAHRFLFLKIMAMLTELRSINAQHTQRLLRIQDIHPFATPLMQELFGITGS
Chain of Cytochrome P450 3A4 (Homo sapiens) (P08684 whole entry, looked up): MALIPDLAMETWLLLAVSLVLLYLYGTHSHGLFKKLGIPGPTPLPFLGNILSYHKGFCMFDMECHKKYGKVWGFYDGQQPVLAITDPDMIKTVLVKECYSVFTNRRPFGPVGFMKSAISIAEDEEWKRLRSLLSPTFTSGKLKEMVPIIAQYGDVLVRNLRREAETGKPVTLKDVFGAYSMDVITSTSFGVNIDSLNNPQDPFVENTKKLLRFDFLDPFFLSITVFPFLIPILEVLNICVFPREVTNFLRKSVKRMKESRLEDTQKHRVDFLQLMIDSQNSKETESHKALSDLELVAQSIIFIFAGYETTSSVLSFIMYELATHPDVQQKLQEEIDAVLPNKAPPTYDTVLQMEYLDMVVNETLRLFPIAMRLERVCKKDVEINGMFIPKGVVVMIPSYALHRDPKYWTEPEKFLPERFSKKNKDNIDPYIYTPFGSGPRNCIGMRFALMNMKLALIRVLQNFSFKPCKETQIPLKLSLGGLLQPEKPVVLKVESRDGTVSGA
Chain of Nuclear receptor subfamily 1 group I member 2 (Rattus norvegicus) (Q9R1A7 whole entry, looked up): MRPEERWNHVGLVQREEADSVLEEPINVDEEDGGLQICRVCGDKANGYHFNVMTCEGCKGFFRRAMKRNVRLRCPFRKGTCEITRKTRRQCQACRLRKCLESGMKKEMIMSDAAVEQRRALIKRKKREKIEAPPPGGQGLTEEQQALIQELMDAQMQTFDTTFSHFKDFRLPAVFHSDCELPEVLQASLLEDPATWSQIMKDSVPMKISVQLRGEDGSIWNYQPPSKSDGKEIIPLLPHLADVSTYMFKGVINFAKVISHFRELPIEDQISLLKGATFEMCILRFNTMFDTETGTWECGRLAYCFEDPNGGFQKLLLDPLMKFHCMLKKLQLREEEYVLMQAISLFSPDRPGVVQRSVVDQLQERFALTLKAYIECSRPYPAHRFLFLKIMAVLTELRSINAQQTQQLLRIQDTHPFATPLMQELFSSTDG

For `Nc1c(I)cc(I)c(C(=O)N(CCC(=O)O)c2ccccc2)c1I`, the Potency entry in [1], in assay [2], in assay [3], in [4], in assay [6] and in [7] was “inactive” throughout. Also, the Potency result in assay [8] and in assay [9] was “inactive” each time. Besides, the Potency in assay [5] was 26.6 µM (active).

Turning to `CCCCN(CCCC)C(=S)SSC(=S)N(CCCC)CCCC`, the Potency result in [1] and in assay [2] was “inactive” each time. Further, the Potency is 27 µM (active) in assay [3]; 30.3 µM (active) in assay [5]; 17.7 µM (active) in [11]; 2.8 µM (active) in [12]; 35.2 µM (active) in [7]. For the same compound, the compound was classed as inactive in [10].

In the case of `C[C@@H]1C[C@H]2[C@@H]3CCC4=CC(=O)C=C[C@]4(C)[C@@]3(F)[C@@H](O)C[C@]2(C)[C@@]1(O)C(=O)CO`, the Potency entry in assay [1], in [2], in assay [3], in [4] and in assay [8] was “inactive” in each case. Moreover, in assay [10], the compound was called inactive.

Regarding `COC(=O)CC(=O)C(C)(C)C`, the Potency result in assay [1], in assay [2], in assay [3], in assay [4], in [5] and in assay [11] was “inactive” throughout. The Potency entry in assay [8] and in [9] was “inactive” throughout.

Consider `Nc1ccc(S(=O)(=O)O)cc1`, for which the Potency result in assay [1], in [2], in assay [3], in assay [4], in assay [11] and in [12] was “inactive” each time. For the same compound, the Potency entry in assay [7], in assay [8] and in assay [9] was “inactive” throughout. The outcome in assay [10] was inactive.

In the case of `CCC(C(=O)OCCN(CC)CC)c1ccccc1` (configuration not stated), the Potency entry in [1], in assay [2], in assay [3], in assay [4], in [5] and in assay [11] was “inactive” each time. In addition, the Potency entry in [12], in assay [8] and in assay [9] was “inactive” throughout. Moreover, the Potency in [6] is 3.09 µM (active); in assay [7], 11.5 µM (active).

For the compound `CCCC1C(CC)=CC(CC)=CN1c1ccccc1` (configuration not stated), the Potency result in assay [1], in assay [2] and in assay [3] was “inactive” each time. Further, the call in assay [10] was inactive. The Potency in [5] was 24.3 µM (active); in [6], 20 µM (active); in [11], 2 µM (active); in [12] it was 17.8 µM (active); in assay [7] it was 11.2 µM (active).

On to `COC(OC)(C(=O)c1ccccc1)c1ccccc1`, for which the Potency result in assay [1], in assay [2], in assay [3], in assay [4], in assay [7] and in [8] was “inactive” in each case. In addition, in assay [9], the Potency entry was “inactive”. The compound was classed as inactive in assay [10]. Further, the Potency in assay [5] is 24.3 µM (active); in assay [11] it was 10 µM (active); in [12], 20 µM (active).

Take `CCCCCCCCCOC(C)=O`: the Potency entry in assay [1], in assay [2], in [3], in [5], in assay [12] and in [8] was “inactive” each time. For the same compound, the Potency result in [9] is “inactive”. Also, the compound was classed as inactive in [10].

`CCCCCCCCCCCC[N+](C)(C)CCCS(=O)(=O)[O-]`: the Potency entry in assay [1], in assay [2], in [3], in assay [5], in assay [6] and in [11] was “inactive” each time. Also, the Potency result in assay [12], in [7], in assay [8] and in assay [9] was “inactive” throughout. Also, in assay [10], the compound was called inactive.

As to `COCc1c(C(C)C)nc(C(C)C)c(/C=C/[C@@H](O)C[C@@H](O)CC(=O)O)c1-c1ccc(F)cc1`, the Potency entry in [1], in assay [11] and in assay [8] was “inactive” throughout. For the same compound, the Potency in [2] was 2.11 µM (active) and 958 nM (active); in assay [5] it was 15 µM (active) and 10.8 µM (active); in assay [13], 11.2 µM (active); in [14] it was 3.16 µM (active); in [15], 3.55 µM (active); in assay [12] it was 35.2 µM (active). In addition, in [7], the Potency was 30.9 µM (active). Besides, the result in assay [10] was inactive.
